The text below walks through data of the supplement of paper PMC10849652.

Targets with a hit are over-represented here; the source holds about 8,800 in all. About 0.5% of all pairs of compound and target were hits. Unmarked numbers belong to inactive results.

Chain of UniProt Q8WUM9 (Q8WUM9 whole entry, looked up): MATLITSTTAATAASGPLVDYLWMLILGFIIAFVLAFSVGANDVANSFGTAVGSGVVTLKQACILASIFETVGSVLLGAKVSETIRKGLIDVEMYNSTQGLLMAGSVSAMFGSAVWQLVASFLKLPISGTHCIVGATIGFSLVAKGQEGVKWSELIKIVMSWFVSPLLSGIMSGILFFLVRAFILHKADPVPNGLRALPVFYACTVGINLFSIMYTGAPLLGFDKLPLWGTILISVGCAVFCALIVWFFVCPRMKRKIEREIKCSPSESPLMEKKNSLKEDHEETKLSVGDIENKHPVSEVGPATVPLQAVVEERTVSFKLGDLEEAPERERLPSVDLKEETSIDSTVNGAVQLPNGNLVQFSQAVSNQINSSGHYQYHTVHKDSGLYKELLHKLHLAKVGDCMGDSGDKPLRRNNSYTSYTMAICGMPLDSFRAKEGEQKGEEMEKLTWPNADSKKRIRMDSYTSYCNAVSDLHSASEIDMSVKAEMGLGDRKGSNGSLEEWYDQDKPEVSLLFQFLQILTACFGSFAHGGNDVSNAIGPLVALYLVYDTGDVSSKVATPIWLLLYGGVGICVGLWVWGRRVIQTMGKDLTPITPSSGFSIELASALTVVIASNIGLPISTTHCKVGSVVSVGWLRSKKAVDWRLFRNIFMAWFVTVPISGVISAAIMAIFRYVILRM
Chain of UniProt Q13242 (Q13242 whole entry, looked up): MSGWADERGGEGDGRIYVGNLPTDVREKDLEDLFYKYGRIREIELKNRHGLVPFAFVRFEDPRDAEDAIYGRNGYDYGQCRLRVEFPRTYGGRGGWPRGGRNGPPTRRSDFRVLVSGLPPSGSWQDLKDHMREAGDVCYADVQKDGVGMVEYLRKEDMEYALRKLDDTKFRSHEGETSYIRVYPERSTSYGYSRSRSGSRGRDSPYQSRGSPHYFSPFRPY
Chain of UniProt Q8TBC3 (Q8TBC3 whole entry, looked up): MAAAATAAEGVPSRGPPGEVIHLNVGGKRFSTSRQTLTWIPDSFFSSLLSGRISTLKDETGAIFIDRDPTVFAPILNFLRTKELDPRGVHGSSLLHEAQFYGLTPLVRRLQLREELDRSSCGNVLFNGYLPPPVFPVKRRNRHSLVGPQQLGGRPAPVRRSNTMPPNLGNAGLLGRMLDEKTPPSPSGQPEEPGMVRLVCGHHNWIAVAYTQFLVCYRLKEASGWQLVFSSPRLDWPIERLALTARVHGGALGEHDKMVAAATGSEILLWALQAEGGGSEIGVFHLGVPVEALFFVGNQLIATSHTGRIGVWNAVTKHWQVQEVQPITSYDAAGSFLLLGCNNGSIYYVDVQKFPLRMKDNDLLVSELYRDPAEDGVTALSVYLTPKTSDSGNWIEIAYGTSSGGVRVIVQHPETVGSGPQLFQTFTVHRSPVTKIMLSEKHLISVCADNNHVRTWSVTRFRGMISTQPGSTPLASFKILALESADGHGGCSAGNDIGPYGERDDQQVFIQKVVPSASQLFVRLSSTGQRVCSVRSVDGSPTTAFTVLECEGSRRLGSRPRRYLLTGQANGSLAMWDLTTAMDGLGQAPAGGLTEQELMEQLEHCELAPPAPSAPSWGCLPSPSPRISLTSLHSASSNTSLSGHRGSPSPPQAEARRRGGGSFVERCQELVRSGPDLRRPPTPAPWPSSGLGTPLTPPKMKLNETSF
Chain of UniProt O14975 (O14975 whole entry, looked up): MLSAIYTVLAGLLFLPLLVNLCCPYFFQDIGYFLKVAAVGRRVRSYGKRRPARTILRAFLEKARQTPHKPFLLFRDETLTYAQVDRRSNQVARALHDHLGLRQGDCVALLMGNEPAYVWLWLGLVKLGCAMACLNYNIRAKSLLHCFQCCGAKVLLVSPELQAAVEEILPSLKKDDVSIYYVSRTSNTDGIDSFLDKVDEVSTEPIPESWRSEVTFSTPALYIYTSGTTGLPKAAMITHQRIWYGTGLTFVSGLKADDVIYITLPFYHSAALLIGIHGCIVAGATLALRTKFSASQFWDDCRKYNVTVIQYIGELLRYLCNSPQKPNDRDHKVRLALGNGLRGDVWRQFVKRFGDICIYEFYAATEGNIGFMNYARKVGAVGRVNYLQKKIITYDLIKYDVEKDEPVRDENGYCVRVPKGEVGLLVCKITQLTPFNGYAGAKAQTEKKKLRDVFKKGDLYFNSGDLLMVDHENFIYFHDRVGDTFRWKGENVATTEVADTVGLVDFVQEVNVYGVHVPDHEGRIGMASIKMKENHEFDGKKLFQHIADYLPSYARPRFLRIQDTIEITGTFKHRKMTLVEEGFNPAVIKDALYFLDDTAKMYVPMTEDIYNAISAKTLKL
Chain of UniProt Q8N1F8 (Q8N1F8 whole entry, looked up): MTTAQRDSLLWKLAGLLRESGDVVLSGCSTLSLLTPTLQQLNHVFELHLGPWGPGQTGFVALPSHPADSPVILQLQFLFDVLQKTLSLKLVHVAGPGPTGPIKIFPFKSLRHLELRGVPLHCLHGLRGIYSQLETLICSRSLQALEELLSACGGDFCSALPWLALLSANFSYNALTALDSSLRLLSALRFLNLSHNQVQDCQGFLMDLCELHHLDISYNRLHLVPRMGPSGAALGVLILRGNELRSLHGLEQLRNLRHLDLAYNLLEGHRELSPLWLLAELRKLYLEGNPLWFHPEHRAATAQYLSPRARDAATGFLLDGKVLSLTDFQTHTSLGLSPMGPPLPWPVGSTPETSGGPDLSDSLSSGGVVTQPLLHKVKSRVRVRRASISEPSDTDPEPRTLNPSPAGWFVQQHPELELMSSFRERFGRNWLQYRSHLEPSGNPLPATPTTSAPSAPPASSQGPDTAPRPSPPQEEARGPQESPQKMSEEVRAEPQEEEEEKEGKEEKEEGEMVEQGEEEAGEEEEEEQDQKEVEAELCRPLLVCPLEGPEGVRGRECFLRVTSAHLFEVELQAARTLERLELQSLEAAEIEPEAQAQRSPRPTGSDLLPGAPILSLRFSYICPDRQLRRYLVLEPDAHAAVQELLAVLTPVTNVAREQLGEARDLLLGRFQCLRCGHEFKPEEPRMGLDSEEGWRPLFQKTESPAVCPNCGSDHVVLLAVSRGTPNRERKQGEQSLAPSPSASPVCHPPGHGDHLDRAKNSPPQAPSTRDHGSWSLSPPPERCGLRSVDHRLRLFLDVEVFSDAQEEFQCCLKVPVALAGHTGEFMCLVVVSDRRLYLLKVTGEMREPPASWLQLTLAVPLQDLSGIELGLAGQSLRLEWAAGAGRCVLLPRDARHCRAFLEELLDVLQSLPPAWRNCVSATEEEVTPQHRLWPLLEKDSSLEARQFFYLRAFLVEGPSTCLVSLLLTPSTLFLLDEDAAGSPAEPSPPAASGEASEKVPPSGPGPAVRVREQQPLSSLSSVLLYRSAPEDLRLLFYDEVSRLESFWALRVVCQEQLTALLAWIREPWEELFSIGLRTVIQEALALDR
Chain of UniProt P53985 (P53985 whole entry, looked up): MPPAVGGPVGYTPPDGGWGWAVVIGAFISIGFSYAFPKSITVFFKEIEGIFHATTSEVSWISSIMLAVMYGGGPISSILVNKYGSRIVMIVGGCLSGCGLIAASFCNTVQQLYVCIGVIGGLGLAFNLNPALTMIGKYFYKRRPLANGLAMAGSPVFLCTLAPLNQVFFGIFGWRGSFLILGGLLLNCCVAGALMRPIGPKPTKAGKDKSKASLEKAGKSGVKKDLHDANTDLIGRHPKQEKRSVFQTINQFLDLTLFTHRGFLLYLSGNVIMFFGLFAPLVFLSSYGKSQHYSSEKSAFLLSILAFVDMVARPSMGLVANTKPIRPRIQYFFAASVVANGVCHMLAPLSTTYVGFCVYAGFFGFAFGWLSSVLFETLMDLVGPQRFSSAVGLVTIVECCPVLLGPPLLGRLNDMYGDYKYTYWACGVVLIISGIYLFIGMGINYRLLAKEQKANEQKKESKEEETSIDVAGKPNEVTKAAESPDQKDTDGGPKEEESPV
Chain of UniProt Q14849 (Q14849 whole entry, looked up): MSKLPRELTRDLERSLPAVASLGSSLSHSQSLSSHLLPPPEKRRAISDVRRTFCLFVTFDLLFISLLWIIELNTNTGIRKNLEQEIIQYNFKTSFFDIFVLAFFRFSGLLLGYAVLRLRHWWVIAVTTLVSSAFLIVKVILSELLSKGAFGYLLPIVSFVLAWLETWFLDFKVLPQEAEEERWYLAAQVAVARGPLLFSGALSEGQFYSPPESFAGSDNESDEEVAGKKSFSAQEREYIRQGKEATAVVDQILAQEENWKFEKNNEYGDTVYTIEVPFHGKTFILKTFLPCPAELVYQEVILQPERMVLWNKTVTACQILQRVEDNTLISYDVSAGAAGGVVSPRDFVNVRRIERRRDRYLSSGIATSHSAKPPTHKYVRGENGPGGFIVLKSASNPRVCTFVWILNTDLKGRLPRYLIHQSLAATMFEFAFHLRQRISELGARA
Chain of UniProt Q6KCM7 (Q6KCM7 whole entry, looked up): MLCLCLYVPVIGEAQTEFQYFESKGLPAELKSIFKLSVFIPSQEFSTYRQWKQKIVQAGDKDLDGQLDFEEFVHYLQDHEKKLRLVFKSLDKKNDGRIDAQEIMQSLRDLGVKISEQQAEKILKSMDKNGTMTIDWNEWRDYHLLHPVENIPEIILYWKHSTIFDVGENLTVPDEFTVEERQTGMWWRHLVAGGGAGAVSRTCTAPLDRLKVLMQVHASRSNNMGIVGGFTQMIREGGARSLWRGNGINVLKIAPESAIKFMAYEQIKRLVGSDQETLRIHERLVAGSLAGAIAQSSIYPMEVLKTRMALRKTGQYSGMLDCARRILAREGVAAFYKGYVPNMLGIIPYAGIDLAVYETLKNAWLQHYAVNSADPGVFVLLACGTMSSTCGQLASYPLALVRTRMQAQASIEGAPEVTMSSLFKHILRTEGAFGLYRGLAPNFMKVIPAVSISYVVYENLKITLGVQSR

Compound in this test: c1ccc([C@@H]2C[C@H]2NC2CCNCC2)cc1
Put plainly: log2 fold change, soluble protein after heating vs DMSO (PISA); higher = thermal stabilisation; K562 lysate, 10 uM; active = over 0.2 and 3.5 SD of the protein, either way, in both replicates (recomputed). The method in brief: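 Following dounce homogenisation of K562 pellets in PBS pH 7.4 with 1 mM MgCl2, crude extract at 1 mg/mL protein was incubated for 30 min with 10 μM compound. Aliquots were then heated for 3 min over 48°C-58°C and pooled, NP-40 was added to 0.5% at 4°C, and soluble protein was recovered as the supernatant at 21,000xg for 90 min. Channel-sum-equalised TMTpro 16plex LC-MS/MS quantified this protein. Each value, from duplicates, is a log-two fold change in thermal stability relative to solvent controls.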
Regarding SMARCA4 (UniProt P51532), the log2 fold change is 0.055.

In the case of SLC27A2 (UniProt O14975), the log2 fold change is -0.05.

For SHKBP1 (UniProt Q8TBC3), the log2 fold change is 0.007.

SLC16A1 (UniProt P53985): the log2 fold change is -0.245.

Regarding STARD3 isoform 3 (UniProt Q14849), the log2 fold change is 0.

As for SLC20A1 (UniProt Q8WUM9), the log2 fold change was 0.024.

For the target SRSF9 (UniProt Q13242), the log2 fold change is -0.014.

Take SH3GL3 isoform 3 (UniProt Q99963): the log2 fold change is -0.416.

Regarding STK11IP (UniProt Q8N1F8), the log2 fold change was 0.015.

SNW1 (UniProt Q13573): the log2 fold change was 0.048.

As to SLC25A25 isoform 3 (UniProt Q6KCM7), the log2 fold change is 0.023.
